15 molecules from PubChem BioAssay (NCATS) can be followed below.

In assay [1] the test system is Zika virus NS2B-NS3 protease (unlinked complex). As to the kind of experiment: Primary screen GU Rhodamine qHTS for Zika virus inhibitors: Unlinked NS2B-NS3 protease assay (AID 1347159). Also: % is scaled to controls: 0 for no effect and ±100 for the full control effect; nearly all actives have a fitted effect of over 60% in size. The gist of the method: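 Percent inhibition came from the 15-min rise in Rhodamine110 fluorescence (1.5 microM substrate, ~15% conversion), normalized to no-inhibitor and no-enzyme wells and Hill-fitted. Unlinked protease, 25 nM, pH 8.0 Tris buffer; compounds up to 114 microM, 15-min preincubation.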
For orientation: Quantitative high-throughput screening tests each substance at several concentrations.

The target of assay [2] is Cytochrome P450 2C9 (Homo sapiens) (UniProt P11712). As to the kind of experiment: Cytochrome P450 family 2 subfamily C member 9 (CYP2C9) small molecule antagonists: luciferase biochemical (cell-free) qHTS assay (AID 1645842; active = well fitted curve in the direction sought with a large enough effect in the repeat runs; an effect the other way counts as inactive or inconclusive; also: potency is read from the fitted curve at half-maximal effect; nearly all actives have a fitted effect of over 55% in size). The gist of the method: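 P450-Glo CYP2C9 system: proluciferin substrate with enzyme in mix containing 0.4% BSA, 10 min at room temperature, then NADPH regeneration solution added and incubated 1 h at 37C. Detection reagent stopped reaction; luminescence read after 20 min as RLU.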
Sequence of Cytochrome P450 2C9 (Homo sapiens) (P11712 whole entry, looked up): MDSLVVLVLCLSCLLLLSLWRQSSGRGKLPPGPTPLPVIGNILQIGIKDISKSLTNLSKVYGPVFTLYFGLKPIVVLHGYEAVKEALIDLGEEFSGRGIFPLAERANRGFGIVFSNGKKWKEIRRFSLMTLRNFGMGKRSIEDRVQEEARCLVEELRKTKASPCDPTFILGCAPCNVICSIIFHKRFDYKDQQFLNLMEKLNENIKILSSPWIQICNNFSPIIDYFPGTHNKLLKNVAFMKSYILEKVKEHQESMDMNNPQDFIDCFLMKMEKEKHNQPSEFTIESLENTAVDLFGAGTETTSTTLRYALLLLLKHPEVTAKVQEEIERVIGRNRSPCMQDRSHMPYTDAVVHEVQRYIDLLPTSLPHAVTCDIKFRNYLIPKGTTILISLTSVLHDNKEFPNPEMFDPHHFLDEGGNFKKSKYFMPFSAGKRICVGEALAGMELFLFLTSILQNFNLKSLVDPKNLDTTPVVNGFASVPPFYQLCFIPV

The target of assay [3] is Catechol O-methyltransferase (Homo sapiens) (UniProt P21964). As to the kind of experiment: Confirmatory Screen for Target Class Profiling of Small Molecule Inhibitors of Methyltransferases (AID 1745852; calls by dose curve; as to activity change, negative = inhibition: % is scaled to controls: 0 for no effect and ±100 for the full control effect). To be noted: MTase-Glo luminescence, SAH detection, recombinant enzyme; measured here: COMT max response; stronger effect = lower value.
Sequence of Catechol O-methyltransferase (Homo sapiens) (P21964 whole entry, looked up): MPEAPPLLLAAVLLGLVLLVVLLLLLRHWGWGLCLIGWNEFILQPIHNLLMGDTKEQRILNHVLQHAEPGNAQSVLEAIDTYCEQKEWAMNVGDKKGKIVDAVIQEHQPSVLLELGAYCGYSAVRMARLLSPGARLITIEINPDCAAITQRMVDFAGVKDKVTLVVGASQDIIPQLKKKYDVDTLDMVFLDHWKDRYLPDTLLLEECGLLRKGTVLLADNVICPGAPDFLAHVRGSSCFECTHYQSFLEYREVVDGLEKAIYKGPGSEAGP
Assay [4] deals with Guanidinoacetate N-methyltransferase (Homo sapiens) (UniProt Q14353). The assay is described as above. As to conditions: activity change, negative = inhibition: at 57.3 µM (top of the series) unless noted.
Assay [5] deals with Nicotinamide N-methyltransferase (Homo sapiens) (UniProt P40261). Described as above. As to conditions: MTase-Glo luminescence, SAH detection, recombinant enzyme; measured here: NNMT max response; stronger effect = lower value.
Sequence of Nicotinamide N-methyltransferase (Homo sapiens) (P40261 whole entry, looked up): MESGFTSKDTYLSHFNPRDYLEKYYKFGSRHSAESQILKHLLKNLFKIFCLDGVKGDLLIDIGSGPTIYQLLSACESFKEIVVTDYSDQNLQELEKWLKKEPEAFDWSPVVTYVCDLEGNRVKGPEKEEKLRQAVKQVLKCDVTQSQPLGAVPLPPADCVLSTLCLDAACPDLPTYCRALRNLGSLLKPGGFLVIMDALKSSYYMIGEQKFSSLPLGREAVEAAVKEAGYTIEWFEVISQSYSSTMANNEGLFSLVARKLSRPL
Assay [6] concerns the target Phenylethanolamine N-methyltransferase (Homo sapiens) (UniProt P11086). The description is as above. To be noted: MTase-Glo luminescence, SAH detection, recombinant enzyme; measured here: PNMT max response; stronger effect = lower value.
The subject of a further assay is HaCat. As to the kind of experiment: Cytotoxic Profiling of Annotated Libraries Using Quantitative High-Throughput Screening (AID 1296008). Also: nearly all actives have a fitted effect of over 60% in size. Also: potency is read from the fitted curve at half-maximal effect. As to max response: % is scaled to controls: 0 for no effect and ±100 for the full control effect. As to conditions: Five cell lines viability, CellTiter-Glo ATP luminescence, 48-72 h; max response: stronger effect = lower value. The gist of the method:
(§1)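 Cytotoxicity was measured as CellTiter-Glo ATP luminescence, read after 10 min at room temperature. Compound treatment of the cells lasted 48 or 72 hr at 37 degrees Celsius in a qHTS format.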
Background: Cellular ATP, detected with luciferase, serves as a proxy for viable cell number.

Assay [7] deals with Cytochrome P450 2D6 (Homo sapiens) (UniProt P10635). As to the kind of experiment: Cytochrome P450 family 2 subfamily D member 6 (CYP2D6) small molecule antagonists: luciferase biochemical (cell-free) qHTS assay (AID 1645840; active = well fitted curve in the direction sought with a large enough effect in the repeat runs; an effect the other way counts as inactive or inconclusive; also: potency is read from the fitted curve at half-maximal effect; nearly all actives have a fitted effect of over 55% in size). In outline: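 P450-Glo CYP2D6 system: proluciferin substrate converted by enzyme to luciferin, read by luminescence proportional to activity. Enzyme-substrate mix with compound 10 min at room temperature, then NADPH regeneration 1 h before detection reagent.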
Sequence of Cytochrome P450 2D6 (Homo sapiens) (P10635 whole entry, looked up): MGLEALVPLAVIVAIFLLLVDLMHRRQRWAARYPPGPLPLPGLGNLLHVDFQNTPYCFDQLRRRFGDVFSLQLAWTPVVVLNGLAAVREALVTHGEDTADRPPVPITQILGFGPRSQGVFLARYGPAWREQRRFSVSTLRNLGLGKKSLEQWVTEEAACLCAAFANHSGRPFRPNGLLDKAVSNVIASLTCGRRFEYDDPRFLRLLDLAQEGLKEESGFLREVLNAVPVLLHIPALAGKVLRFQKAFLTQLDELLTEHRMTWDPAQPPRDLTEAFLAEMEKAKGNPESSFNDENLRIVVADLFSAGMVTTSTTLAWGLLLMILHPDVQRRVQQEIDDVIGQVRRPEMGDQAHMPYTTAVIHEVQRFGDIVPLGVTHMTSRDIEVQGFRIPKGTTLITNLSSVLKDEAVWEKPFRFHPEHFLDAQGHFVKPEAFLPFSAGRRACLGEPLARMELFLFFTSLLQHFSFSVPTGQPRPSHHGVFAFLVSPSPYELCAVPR

The next assay has as its system CAOV3. The assay can be described thus: Primary qHTS to identify gynecologic anti-cancer compounds using libraries of approved drugs and bioactive compounds (AID 1345084). Also: nearly all actives have a fitted effect of over 55% in size. Also: potency is read from the fitted curve at half-maximal effect. To be noted: Gynecologic cancer cell panel viability, ATPlite luminescence, 48 h; series mostly up to 57.5 µM. In outline:
(§2)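 Five-concentration response, 48 h; readout is ATP-driven luciferase luminescence.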

For another assay, the system named is SKOV3. Described as above. As to conditions: Gynecologic cancer cell panel viability, ATPlite luminescence, 48 h; series mostly up to 57.5 µM. In outline: as §2
Assay [8] can be described thus: qHTS to identify inhibitors of the type 1 interferon - major histocompatibility complex class I in skeletal muscle: primary screen against the NCATS Mechanism Interrogation Plate v5.0 (MIPE) Libary (AID 1347411).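 Also: plate controls were vehicle for no effect and reference inhibitor for full effect; nearly all actives have a fitted effect of over 65% in size.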 In outline: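 IFN-beta-driven (4 ng/ml) HLA-B-HiBit expression in CRISPR-tagged C25cl48 myoblasts; compounds 11-pt, 1:3, max 46 uM, 24 hr exposure; lytic NanoLuc complementation luminescence.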

Assay [9] is described as follows: qHTS drug screen for cell cycle checkpoint inhibitors in PARPi-resistant BRCA-mutant ovarian cancer cell lines. (AID 1963452; calls by dose curve). To be noted: PEO1/OlaR viability, CellTiter-Glo luminescence, 96 h, stronger effect = lower value. The gist of the method: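 PEO1, PEO4 and PEO1/OlaR ovarian cancer cells, 600 per well, exposed 96 h at 37C to a dilution series. Viability read by CellTiter-Glo luminescence, normalized to DMSO and empty wells; activity summarized as Z-AUC.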

For another assay, the system named is NIH3T3. As to the kind of experiment: Cytotoxic Profiling of Annotated Libraries Using Quantitative High-Throughput Screening (AID 1296008). Also: nearly all actives have a fitted effect of over 60% in size. Also: potency is read from the fitted curve at half-maximal effect. As to max response: % is scaled to controls: 0 for no effect and ±100 for the full control effect. As to conditions: Five cell lines viability, CellTiter-Glo ATP luminescence, 48-72 h; max response: stronger effect = lower value. In outline: as §1
A short description of assay [10]: Confirmatory screen GU Rhodamine qHTS for Zika virus inhibitors qHTS (AID 1347157). Also: potency is read from the fitted curve at half-maximal effect; nearly all actives have a fitted effect of over 70% in size. The gist of the method:
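A qHTS format was used, with compound concentrations ranging up to 114 microM. Each compound was preincubated with 25 nM NS2B-NS3 protease, and the substrate was then added at 1.5 microM. Curves were fitted with a 4-parameter Hill model.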

In assay [11] the test system is Zika virus NS2B-NS3 protease (linked construct). As to the kind of experiment: 384 well plate NINDS Rhodamine confirmatory qHTS for Zika virus inhibitors (AID 1347164).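 Also: fluorescence from protease cleavage of Ac-LKRR-rhodamine 110 substrate; top concentration of the series differs between compounds; plate controls were no-inhibitor control for no effect and no-enzyme control for full effect; nearly all actives have a fitted effect of over 65% in size.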 The gist of the method:
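Linked protease at a final 5 nM, 30 nM or 60 nM was preincubated ~15 min with compounds, then given 10 microM Ac-LKRR-Rhodamine 110. Fluorescence (ex 485/em 538 nm) after 25 min in the dark at room temperature.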

Assay [12] in a line: Confirmatory screen NINDS Rhodamine qHTS for Zika virus inhibitors (AID 1347161).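 Also: purified Zika NS2B-NS3 protease with linked NS2B cofactor domain and Rhodamine110 peptide substrate; plate controls were no-inhibitor control for no effect and no-enzyme control for full effect; nearly all actives have a fitted effect of over 60% in size.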 In outline:
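Single-chain NS2B-NS3 protease, 25 nM, pH 8.0; compounds preincubated 15 min. Activity: Rhodamine110 release from 1.5 microM substrate over 15 min, room temperature, data fitted to 4-parameter Hill.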

Assay [13] is described as follows: P-glycoprotein substrates identified in KB-8-5-11 adenocarcinoma cell line, qHTS therapeutic library screen (AID 1346987). Also: potency is read from the fitted curve at half-maximal effect; nearly all actives have a fitted effect of over 65% in size. In outline: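 Human cervical adenocarcinoma KB-8-5-11 cells, selected in colchicine to over-express P-gp and assayed without it, were exposed for 72 h to titrated compounds. An ATP-based luminescent viability signal gave AC50.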

Results filed as inconclusive are left out. Calls of active or inactive are those of the source. Unless noted, calls follow the shape of the dose curve; as a rule, active = well fitted curve in the direction sought with a large enough effect; inconclusive = small, poorly fitted or top-dose-only effect, or another doubt; inactive = no such curve, though single readings can be large; an effect the other way counts as inactive or inconclusive.

Sequence of Phenylethanolamine N-methyltransferase (Homo sapiens) (P11086 whole entry, looked up): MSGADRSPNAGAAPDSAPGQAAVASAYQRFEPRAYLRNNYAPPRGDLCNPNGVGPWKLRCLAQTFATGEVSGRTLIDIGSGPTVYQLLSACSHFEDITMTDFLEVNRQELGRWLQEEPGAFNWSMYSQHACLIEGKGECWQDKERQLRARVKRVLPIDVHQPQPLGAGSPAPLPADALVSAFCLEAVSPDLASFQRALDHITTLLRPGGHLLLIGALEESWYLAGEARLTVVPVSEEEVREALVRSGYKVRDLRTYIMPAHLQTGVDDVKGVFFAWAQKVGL

For the molecule `COc1cc(N2CCOCC2)ccc1Nc1ncc(F)c(Nc2ccccc2NS(C)(=O)=O)n1`, the Potency result in assay [1] is “inactive”. Besides, the values for the Potency (in assay [2]; in the assay on HaCat) were 2.13 µM (active) and 7.31 µM (active), respectively. In addition, the activity in assay [3] is -0.204%; in assay [5] it was 3.16%; in [6], -0.832%. The activity change, negative = inhibition in [4] came out at 2.81%.
Take `CCCCn1c(-c2ccccc2)nc(-c2ccccc2)c1CN(Cc1ccc2c(c1)OCO2)Cc1ccc2c(c1)OCO2`: the Potency result (in assay [1]; with CAOV3; with SKOV3) was “inactive” in each case. Also, the Potency in assay [7] was 0.849 µM (active); in assay [2], 2.68 µM (active). Further, the max response in the assay on HaCat is -27.1% (inactive).
For `Cc1ccc(CCCO)c(NCc2ccc3nc(NCCCN4CCOCC4)n(Cc4nc(C)ccc4O)c3c2)c1`, the Potency entry in [1] was “inactive”. In the assay with HaCat, the max response is -12.2% (inactive).
Take `COc1ccc(C2(CNC(=O)[C@](C)(Cc3c[nH]c4ccccc34)NC(=O)Nc3ccc([N+](=O)[O-])cc3)CCCCC2)nc1`: in assay [2], the Potency is 2.68 µM (active). Also, the Potency entry with CAOV3 was “inactive”.
As to `Cc1cc(CS(=O)(=O)c2ccccc2)cc(OCc2ccc(CN3CCC[C@@H]3CO)cc2)c1`, in [8], the Potency entry was “inactive”. Besides, the Z-AUC in [9] was 0.153 (inactive); in assay [9] (measured here: PEO1 parental Z-AUC), 0.253; in assay [9] (measured here: PEO4 Z-AUC), 0.0408. Further, in the assay on NIH3T3, the Potency is 20.6 µM (active).
As to `CN(CC(=O)N(Cc1ccc(C2CCCCC2)cc1)c1ccc(C(=O)O)cc1)S(=O)(=O)c1c(F)c(F)c(F)c(F)c1F`, the Potency is 3.5 µM (active) in [10]; 16.9 µM (active) in [2]; 6.51 µM (active) in the assay on NIH3T3; 25.1 µM (active) in the assay on CAOV3; 31.6 µM (active) with SKOV3. For the same molecule, the activity change, negative = inhibition in assay [11] was -179% [at 100 µM] (inactive).
As to `Cc1cc(C)c(NC(=O)N(Cc2ccc3c(c2)Cc2ccccc2-3)C2CCCCCC2)c(C)c1`, the Potency in [2] was 6.01 µM (active). Moreover, the figures for the activity in assay [3], in [5] and in assay [6] were -9.37%, -15.8% and -14.1%, respectively. The activity change, negative = inhibition in assay [4] is -11.3%. In addition, the Potency entry in the assay on CAOV3 and with SKOV3 was “inactive” each time.
In the case of `N#C[C@@H]1C[C@@H]2C[C@@H]2N1C(=O)[C@@H](N)C12CC3CC(CC(O)(C3)C1)C2`, the Potency entry (in [8]; in the assay with CAOV3; with SKOV3) was “inactive” in each case.
With `Cc1cc(C)c(-c2csc(NC(=O)c3ccccc3)n2)c(C)c1`, the Potency was 8.2 µM (active) in the assay with NIH3T3 and 25.1 µM (active) in the assay with SKOV3.
Consider `CC1(CO)CCCC2(C)C1C(OC(=O)c1ccccc1)C=C1C(=O)OCC12O` (stereo not given), for which the Potency in the assay with NIH3T3 is 12.8 µM (active).
For `CNc1cc(OC)c(C(=O)N[C@@H]2CCN(Cc3ccccc3)[C@@H]2C)cc1Cl`, the Potency result (in assay [1]; with CAOV3; with SKOV3) was “inactive” in each case. For the same molecule, the Potency in [7] is 0.107 µM (active); in [2], 8.49 µM (active).
For `Cc1cc(N=Nc2ccc(S(=O)(=O)Nc3ccccn3)cc2)c(N)cc1O`, the Potency in the assay with NIH3T3 is 8.2 µM (active).
On to `Cc1nnsc1C(=O)Nc1ccc(-n2nc(C(F)(F)F)cc2C(F)(F)F)cc1`, for which the Potency is 10.7 µM (active) in assay [7] and 15.1 µM (active) in assay [2]. The Potency entry in the assay with CAOV3 and in the assay on SKOV3 was “inactive” throughout.
Regarding `CS(=O)(=O)c1ccc(-c2cn3ccccc3n2)cc1`, the Potency result in [12] was “inactive”. Besides, the Potency was 5.49 µM (active) in assay [7], 13.8 µM (active) in [2], 10 µM (active) in the assay with CAOV3 and 8.91 µM (active) with SKOV3.
Consider `C=C(C)C(=O)O[C@H]1[C@H]2C(=C)C(=O)O[C@@H]2C[C@@H](C)/C=C\C(=O)[C@](C)(O)[C@@H]1OC(C)=O`, for which the values for the Potency (in [13]; in the assay with NIH3T3; in the assay with SKOV3) were 2.82 µM (active), 7.09 µM (active) and 11.2 µM (active), respectively. Also, the Potency result in [1] is “inactive”.
